PubChem BioAssay (Tox21)
Several values for one entry are separate records, joined by “and”; a condition that tells them apart may be missing. Identical values can stand only once. Results filed as inconclusive are left out. Entries that show only a call come without a potency. More than one record can exist for a structure, and the calls need not agree. Activity calls are given as the source filed them. Unless noted, calls follow the shape of the dose curve; as a rule, active = well fitted curve in the direction sought with a large enough effect in the repeat runs; inconclusive = weak or mixed curves; inactive = no such curve, though single readings can be large; an effect the other way counts as inactive or inconclusive.

What was measured:
[1] = qHTS assay to identify small molecule agonists of the estrogen receptor alpha (ER-alpha) signaling pathway in the presence of an antagonist - cell viability counter screen (AID 1259386);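 also: cells exposed to compounds for 22 h at 37 °C before the viability read; nearly all actives have a fitted effect of over 30% in size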; also: potency is read from the fitted curve at half-maximal effect
Procedure, shortened: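 Using estrogen-depleted VM7Luc4E2 cells, the 15-concentration compound series was applied together with 10.0nM ICI-182,780 and incubated 22hr at 37C/5% CO2. Cell viability was then scored by CellTiter-Fluor.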

[2] = biological target: Progesterone receptor (Homo sapiens) (UniProt P06401); test: qHTS assay to identify small molecule agonists of the progesterone receptor (PR) signaling pathway (AID 1346784; calls by dose curve; also: nearly all actives have a fitted effect of over 30% in size)
Chain of Progesterone receptor (Homo sapiens) (P06401 whole entry, looked up): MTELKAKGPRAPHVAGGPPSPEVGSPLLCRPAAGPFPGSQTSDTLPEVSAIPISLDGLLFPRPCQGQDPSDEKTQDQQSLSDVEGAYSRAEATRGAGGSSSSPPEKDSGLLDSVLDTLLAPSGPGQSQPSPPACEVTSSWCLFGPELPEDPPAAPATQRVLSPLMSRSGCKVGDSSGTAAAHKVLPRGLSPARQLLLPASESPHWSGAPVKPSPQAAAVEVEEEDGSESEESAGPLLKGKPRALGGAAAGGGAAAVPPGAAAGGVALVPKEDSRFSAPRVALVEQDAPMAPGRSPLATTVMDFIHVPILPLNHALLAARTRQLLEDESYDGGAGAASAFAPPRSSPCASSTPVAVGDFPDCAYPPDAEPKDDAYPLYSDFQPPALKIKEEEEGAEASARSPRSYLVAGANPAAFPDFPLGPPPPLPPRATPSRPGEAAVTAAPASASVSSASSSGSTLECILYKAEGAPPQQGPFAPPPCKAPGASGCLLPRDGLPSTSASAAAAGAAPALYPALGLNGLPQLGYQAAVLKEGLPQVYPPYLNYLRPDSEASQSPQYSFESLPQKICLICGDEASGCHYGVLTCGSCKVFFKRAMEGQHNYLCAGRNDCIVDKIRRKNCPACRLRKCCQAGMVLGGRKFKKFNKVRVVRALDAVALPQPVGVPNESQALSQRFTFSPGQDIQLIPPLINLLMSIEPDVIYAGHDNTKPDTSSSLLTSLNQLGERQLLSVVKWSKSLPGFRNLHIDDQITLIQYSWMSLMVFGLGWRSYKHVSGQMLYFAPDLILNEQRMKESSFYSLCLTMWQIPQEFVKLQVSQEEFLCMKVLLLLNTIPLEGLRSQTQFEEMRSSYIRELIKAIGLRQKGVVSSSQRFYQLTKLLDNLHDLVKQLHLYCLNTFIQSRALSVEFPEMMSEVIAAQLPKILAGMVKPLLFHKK
Procedure, shortened: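 PR-UAS-bla HEK 293T cells carrying a UAS-driven beta-lactamase reporter were seeded in medium with 2% charcoal-stripped FBS, preincubated 6 hr at 37C, then exposed to compounds in DMSO for 16 hr; agonism was read by LiveBLAzer B/G FRET fluorescence.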

[3] = biological target: Progesterone receptor (Homo sapiens) (UniProt P06401); test: qHTS assay to identify small molecule antagonists of the progesterone receptor (PR) signaling pathway (AID 1346795; active = well fitted inhibition curve with a large enough effect in the signal ratio in the repeat runs, not every such curve was filed as active; the % refers to the signal ratio; also: potency is read from the fitted curve at half-maximal effect)
Procedure, shortened: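 PR-UAS-bla HEK293T cells carrying a UAS-driven beta-lactamase reporter were plated in medium with 2% charcoal-stripped FBS and rested 6 hr at 37C. Compounds were added with 1 nM R5020 (final) for 16 hr, then FRET substrate loaded 2 hr at room temperature.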

[4] = qHTS assay to identify small molecule antagonists of the progesterone receptor (PR) signaling pathway - cell viability counter screen (AID 1346798); also: series mostly up to about 92 µM; nearly all actives have a fitted effect of over 50% in size
Procedure, shortened: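 PR-UAS-bla HEK293T cells in medium with 2% charcoal-stripped FBS were treated with compounds plus R5020 for 16 hr at 37C. Cell viability was then read by CellTiter-Glo luminescence after 30 min at room temperature in the same wells.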

[5] = qHTS assay to identify small molecule agonists of the progesterone receptor (PR) signaling pathway - cell viability counter screen (AID 1346799; calls by dose curve; also: nearly all actives have a fitted effect of over 45% in size)
Procedure, shortened: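 PR-UAS-bla HEK293T cells, 3,000 per well in medium with 2% charcoal-stripped FBS, were preincubated 6 hr at 37C, then exposed to compounds for 16 hr; viability was read as CellTiter-Glo luminescence after 30 min at room temperature.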

[6] = qHTS assay to identify small molecule antagonists of the TGF-beta/Smad signaling pathway - cell viability counter screen (AID 1346824); also: nearly all actives have a fitted effect of over 50% in size
Procedure, shortened: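 SBE-bla HEK 293T cells, incubated overnight, then compound plus 0.25 ng/mL TGF-beta1 (stock added) for 5 hr at 37 C. Viability was read in the same wells by CellTiter-Glo luminescence after 30 min at room temperature.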

[7] = qHTS assay to identify small molecule agonists of the TGF-beta/Smad signaling pathway - cell viability counter screen (AID 1346829); also: top concentration of the series differs between compounds; nearly all actives have a fitted effect of over 45% in size
Procedure, shortened: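 Here the cytotoxicity of library compounds is measured in SBE-bla HEK 293T cells treated for 5 hr, using CellTiter-Glo added to wells already read for the beta-lactamase reporter.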

[8] = biological target: Thyrotropin-releasing hormone receptor (Homo sapiens) (UniProt P34981); test: qHTS assay to identify small molecule antagonists of the thyrotropin-releasing hormone receptor (TRHR) signaling pathway (AID 1346877; active = well fitted inhibition curve with a large enough effect in the repeat runs, not every such curve was filed as active; also: series mostly up to about 51 µM)
Chain of Thyrotropin-releasing hormone receptor (Homo sapiens) (P34981 whole entry, looked up): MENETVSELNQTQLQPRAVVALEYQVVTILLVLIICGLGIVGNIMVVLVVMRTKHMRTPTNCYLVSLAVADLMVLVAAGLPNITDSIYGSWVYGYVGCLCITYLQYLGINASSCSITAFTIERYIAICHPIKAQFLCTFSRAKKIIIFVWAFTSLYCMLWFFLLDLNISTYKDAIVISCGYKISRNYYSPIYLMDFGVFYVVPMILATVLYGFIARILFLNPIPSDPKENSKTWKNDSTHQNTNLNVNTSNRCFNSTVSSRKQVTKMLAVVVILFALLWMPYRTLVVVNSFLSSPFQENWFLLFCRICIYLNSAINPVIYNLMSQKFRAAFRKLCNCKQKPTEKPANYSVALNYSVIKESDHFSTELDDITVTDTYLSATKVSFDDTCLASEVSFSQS
Procedure, shortened: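 Calcium signal in dye-loaded TRHR/HEK293 cells; compounds added 5 min before TRH (1 nM final); fluorescence monitored 3 min at 1 s steps.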

[9] = biological target: Thyrotropin-releasing hormone receptor (Homo sapiens) (UniProt P34981); test: qHTS assay to identify small molecule agonists of the thyrotropin-releasing hormone receptor (TRHR) signaling pathway (AID 1346891; calls by dose curve; also: series mostly up to about 58 µM)
Procedure, shortened: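 TRHR-expressing HEK293 cells were plated 18 h at 37 °C/5% CO2, loaded with calcium dye 2 h at 37 °C, then given compound in DMSO; fluorescence was read kinetically for 3 min at 1 s intervals.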

[10] = Human pregnane X receptor (PXR) small molecule agonists, qHTS cell viability counter screen (AID 1346977); also: nearly all actives have a fitted effect of over 50% in size
Procedure, shortened: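 PXR-Luc HepG2 cells in medium with 5% charcoal-stripped FBS were pre-incubated 5hr, then exposed to compounds for 24hr at 37C. Viability was read in the same wells by CellTiter-Fluor fluorescence, reagent added after 23hr with a 1hr incubation.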

[11] = Caspase-3/7 induction in HepG2 cells by small molecules, qHTS assay (AID 1346978); also: nearly all actives have a fitted effect of over 15% in size
Procedure, shortened: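 Wild-type HepG2 cells, 2,000/well, settled 5 hr at 37 C and 5% CO2, then compound-treated for 17 hr; caspase-3/7 activity read by luminescent Caspase-Glo 3/7 after 30 min at room temperature.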

[12] = Caspase-3/7 induction in CHO-K1 cells by small molecules, qHTS cell viability counter screen (AID 1346979); also: nearly all actives have a fitted effect of over 35% in size
Procedure, shortened: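 Wild-type CHO-K1 cells were seeded at 1,500 per well, rested 5hr at 37 C, then exposed to compounds in DMSO. After 16hr, CellTiter-Fluor reagent was added and fluorescence read 1hr later as the viability measure.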

[13] = Caspase-3/7 induction in CHO-K1 cells by small molecules, qHTS assay (AID 1346980); also: nearly all actives have a fitted effect of over 15% in size
Procedure, shortened: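 Wild-type CHO-K1 cells exposed to compounds for 17hr at 37 C, 5% CO2. Caspase-3/7 activity then measured by Caspase-Glo 3/7 luminescence after 30min at room temperature.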

[14] = Caspase-3/7 induction in HepG2 cells by small molecules, qHTS cell viability counter screen (AID 1346981); also: series mostly up to about 92 µM; nearly all actives have a fitted effect of over 30% in size
Procedure, shortened: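 After a 5-hr attachment period at 37 C and 5% CO2, wild-type HepG2 cells received compounds in DMSO. Sixteen hours later CellTiter-Fluor was dispensed and the fluorescent signal quantified after a further hour.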

[15] = biological target: Nuclear receptor subfamily 1 group I member 2 (Homo sapiens) (UniProt O75469); test: Human pregnane X receptor (PXR) small molecule agonists, qHTS assay (AID 1346982); also: nearly all actives have a fitted effect of over 35% in size; also: potency is read from the fitted curve at half-maximal effect
Chain of Nuclear receptor subfamily 1 group I member 2 (Homo sapiens) (O75469 whole entry, looked up): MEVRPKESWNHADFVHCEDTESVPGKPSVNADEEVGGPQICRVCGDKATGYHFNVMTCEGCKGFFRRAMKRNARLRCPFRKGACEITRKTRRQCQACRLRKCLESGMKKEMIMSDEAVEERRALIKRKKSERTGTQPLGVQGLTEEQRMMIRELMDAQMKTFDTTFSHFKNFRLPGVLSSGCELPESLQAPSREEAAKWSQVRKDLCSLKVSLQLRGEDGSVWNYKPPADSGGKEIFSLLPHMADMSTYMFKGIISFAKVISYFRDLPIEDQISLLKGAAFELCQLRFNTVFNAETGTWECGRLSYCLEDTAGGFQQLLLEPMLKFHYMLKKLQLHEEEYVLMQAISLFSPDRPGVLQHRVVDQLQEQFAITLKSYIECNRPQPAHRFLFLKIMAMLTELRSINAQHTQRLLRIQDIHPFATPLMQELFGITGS
Procedure, shortened: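 Tox21 qHTS; PXR-Luc HepG2; compounds pinned from DMSO; 24 hr, 37 C; ONE-Glo luciferase detection, 30 min room temperature.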

[16] = biological target: Cytochrome P450 2D6 (Homo sapiens) (UniProt P10635); test: Cytochrome P450 Family 2 Subfamily D Member 6 (CYP2D6) small molecule antagonists: luciferase reporter qHTS assay (AID 1671196); also: nearly all actives have a fitted effect of over 50% in size; also: potency is read from the fitted curve at half-maximal effect
Chain of Cytochrome P450 2D6 (Homo sapiens) (P10635 whole entry, looked up): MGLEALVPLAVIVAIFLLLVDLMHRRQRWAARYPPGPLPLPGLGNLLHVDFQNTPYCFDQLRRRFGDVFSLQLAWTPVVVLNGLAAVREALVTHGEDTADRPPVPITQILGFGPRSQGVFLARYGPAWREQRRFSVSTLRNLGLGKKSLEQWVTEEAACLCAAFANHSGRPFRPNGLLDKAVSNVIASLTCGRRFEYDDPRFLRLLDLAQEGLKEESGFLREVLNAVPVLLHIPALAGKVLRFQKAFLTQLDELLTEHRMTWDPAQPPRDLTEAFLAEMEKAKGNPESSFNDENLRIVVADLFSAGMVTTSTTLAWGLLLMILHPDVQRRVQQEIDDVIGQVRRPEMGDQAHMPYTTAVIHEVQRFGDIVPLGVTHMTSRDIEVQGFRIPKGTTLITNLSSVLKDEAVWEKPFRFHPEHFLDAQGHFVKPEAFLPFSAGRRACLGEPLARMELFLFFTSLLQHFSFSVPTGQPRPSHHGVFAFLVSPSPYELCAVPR
Procedure, shortened: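 Room-temperature luminescent CYP2D6 activity assay: compound preincubated 10 min with enzyme–substrate mix, NADPH-initiated reaction 1 h, detection reagent 20 min before reading.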

[17] = biological target: Cytochrome P450 2C19 (Homo sapiens) (UniProt P33261); test: Cytochrome P450 Family 2 Subfamily C Member 19 (CYP2C19) small molecule antagonists: luciferase reporter qHTS assay (AID 1671197); also: nearly all actives have a fitted effect of over 65% in size; also: potency is read from the fitted curve at half-maximal effect
Chain of Cytochrome P450 2C19 (Homo sapiens) (P33261 whole entry, looked up): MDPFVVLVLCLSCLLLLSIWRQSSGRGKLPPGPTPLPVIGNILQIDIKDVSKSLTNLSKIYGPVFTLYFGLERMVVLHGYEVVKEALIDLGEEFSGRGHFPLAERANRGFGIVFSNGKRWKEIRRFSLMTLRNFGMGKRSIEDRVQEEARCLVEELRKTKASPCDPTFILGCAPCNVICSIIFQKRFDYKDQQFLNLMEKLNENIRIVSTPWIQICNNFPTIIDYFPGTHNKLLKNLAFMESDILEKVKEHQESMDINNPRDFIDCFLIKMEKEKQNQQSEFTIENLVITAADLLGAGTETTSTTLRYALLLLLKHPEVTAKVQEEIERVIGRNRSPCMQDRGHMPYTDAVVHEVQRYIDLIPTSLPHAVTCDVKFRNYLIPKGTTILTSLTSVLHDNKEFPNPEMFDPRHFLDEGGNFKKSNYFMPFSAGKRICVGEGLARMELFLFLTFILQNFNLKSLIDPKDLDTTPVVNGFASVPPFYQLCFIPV
Procedure, shortened: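 Light output is proportional to CYP2C19 activity: proluciferin substrate is converted to luciferin, then detected by a luciferin detection reagent that also stops the 1 h, 37C NADPH-driven reaction. Ketoconazole serves as positive control.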

[18] = qHTS assay to identify small molecule agonists of the TGF-beta/Smad signaling pathway (AID 1346859; active = well fitted activation curve with a large enough effect in the signal ratio in the repeat runs, not every such curve was filed as active; the % refers to the signal ratio; also: series mostly up to about 77 µM)
Procedure, shortened: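 HEK 293T cells stably carrying a beta-lactamase reporter driven by the Smad binding element were seeded overnight, exposed to DMSO-dissolved compounds for 5 hr at 37 C, 5% CO2, then loaded with FRET substrate for 2 hr at room temperature.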

[19] = biological target: Nuclear receptor subfamily 1 group I member 2 (Rattus norvegicus) (UniProt Q9R1A7); test: Rat pregnane X receptor (rPXR) activation by small molecules, qHTS assay (AID 1346983); settings: rPXR luciferase reporter cells, One-Glo luminescence, 24 h; stronger effect = higher value; also: nearly all actives have a fitted effect of over 20% in size
Chain of Nuclear receptor subfamily 1 group I member 2 (Rattus norvegicus) (Q9R1A7 whole entry, looked up): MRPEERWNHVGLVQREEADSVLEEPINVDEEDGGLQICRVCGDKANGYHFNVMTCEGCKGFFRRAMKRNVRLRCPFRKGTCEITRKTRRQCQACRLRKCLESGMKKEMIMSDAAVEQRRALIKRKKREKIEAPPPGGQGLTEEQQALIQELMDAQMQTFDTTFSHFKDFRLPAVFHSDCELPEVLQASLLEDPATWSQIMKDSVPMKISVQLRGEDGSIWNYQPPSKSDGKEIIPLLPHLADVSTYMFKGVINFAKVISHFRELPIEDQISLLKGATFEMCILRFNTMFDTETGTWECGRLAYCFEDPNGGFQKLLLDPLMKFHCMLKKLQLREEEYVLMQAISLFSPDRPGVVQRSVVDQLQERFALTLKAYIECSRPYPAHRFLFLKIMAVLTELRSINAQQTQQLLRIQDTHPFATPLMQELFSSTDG
Procedure, shortened: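 Cell-based rPXR activation assay: rPXR cells, 2,000 per well, rested 5hr at 37 C, then exposed to compounds in DMSO for 24 hr at 37 C. Luciferase activity read by One-Glo luminescence after 30 min at room temperature.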

[20] = biological target: Nuclear receptor subfamily 1 group I member 2 (Homo sapiens) (UniProt O75469); test: Human pregnane X receptor (PXR) activation by small molecules, qHTS assay (AID 1346985); also: nearly all actives have a fitted effect of over 40% in size
Procedure, shortened: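 DPX-2 cells (HepG2 co-transfected with a PXR response element and a CYP3A4-promoter luciferase construct) were seeded at 2,000 per well, rested 5 hr at 37C, then exposed to DMSO-dissolved compounds for 24 hr. Activation was read as luciferase luminescence.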

Structure (SMILES)	Potency [1]	Potency [2]	Potency [3]	Potency [4]	Potency [5]	Potency [6]	Potency [7]	Potency [8]	Potency [9]	Potency [10]	Potency [11]	Potency [12]	Potency [13]	Potency [14]	Potency [15]	Potency [16]	Potency [17]	outcome [18]	max activation [19]	Potency [20]
c1ccc2c(c1)CCCC2C1=NCCN1 (stereo not drawn)	inactive	inactive	inactive	inactive	inactive	inactive	inactive	inactive	inactive	inactive	inactive	inactive	inactive	inactive						
c1ccc2n[nH]nc2c1	inactive	inactive	inactive	inactive	inactive	inactive	inactive			inactive	inactive	inactive	inactive	inactive	inactive	inactive	inactive			
NC(N)=NC(=O)Cc1c(Cl)cccc1Cl	inactive	inactive	inactive	inactive	inactive	inactive	inactive	inactive	inactive	inactive	inactive	inactive		inactive	inactive			inactive		
CCC[C@H](N[C@@H](C)C(=O)N1[C@H](C(=O)O)C[C@@H]2CCCC[C@@H]21)C(=O)OCC	inactive	inactive	inactive	inactive	inactive	inactive	inactive			inactive	inactive	inactive	inactive	inactive	inactive	inactive	inactive	inactive		
O=C1Nc2ccccc2C1(c1ccc(O)cc1)c1ccc(O)cc1	1.37 µM (active) and 944 nM (active)	inactive	54.5 µM (active)			inactive	inactive			inactive	inactive			inactive	61.1 µM (active) and inactive					
CCCCOCCOC(=O)c1ccccc1C(=O)OCCOCCCC	inactive	inactive	53.3 µM (active)		inactive	inactive	inactive	inactive	inactive	inactive	inactive	inactive	inactive	inactive	59.8 µM (active) and inactive	31 µM (active) and 25.2 µM (active)	3.48 µM (active) and 1.78 µM (active)	inactive		
CCC(CO)(CO)COCC(CC)(CO)CO	inactive	inactive	inactive		inactive	inactive	inactive	inactive	inactive	inactive	inactive	inactive	inactive	inactive	inactive	inactive	inactive	inactive		
COc1cc(C(=S)N2CCOCC2)ccc1O	inactive	inactive	inactive		inactive	inactive	inactive			inactive	inactive	inactive		inactive	inactive	inactive		inactive	-1.33% (inactive)	inactive
